Drawing on paper PMC8159961, “Exploring protein hotspots by optimized fragment pharmacophores” (Nature Communications, 2021), this text covers Thrombin for 40 molecules.

In the assay the target is thrombin (human, UniProt P00734). Briefly: primary screen, binary call; higher = more effect of the substance. Also noted: screenings were carried out in duplicate in one independent experiment. The conditions noted are these: 200 µM. Here is the method: Protease inhibitory assays were performed in transparent microtiter plates in a final volume of 200 µL with the use of chromogenic substrates. The reaction rates in the absence and in the presence of the inhibitor were measured; screenings were carried out in duplicate in one independent experiment and Ki values were determined in triplicate in two independent experiments.
As to `N#CC1CCS(=O)(=O)C1` (stereo not shown), the Thrombin was 0 (inactive).

On to `O=C(O)CC1CCC(=O)N1` (stereo not shown), for which the Thrombin was 0 (inactive). Regarding `c1ccc(Nc2nncs2)cc1`, the Thrombin is 0 (inactive).

For the molecule `Cc1cc(C)c2c(=O)[nH]n(C)c2n1`, the Thrombin was 0 (inactive). Consider `CCN(CC)c1cccc(C)c1`, for which the Thrombin was 0 (inactive). With `Clc1ccc2nnnn2n1`, the Thrombin is 0 (inactive). On to `CN(C)c1cc(CN)ccn1`, for which the Thrombin is 0 (inactive).

For the molecule `O=C(c1ccccc1)N1CCC(CO)CC1`, the Thrombin was 0 (inactive). Take `O=C1CCN(c2ccccn2)CC1`: the Thrombin is 0 (inactive). Consider `O=C(O)c1cccc(Nc2ncccn2)c1`, for which the Thrombin was 0 (inactive).

As for `Cn1nc(C(F)(F)F)cc1O`, the Thrombin was 0 (inactive). For `Cn1c(CO)nc2ccccc21` the value was 0 (inactive).

As to `N#Cc1ccc(C(=O)N2CCOCC2)cc1`, the Thrombin is 0 (inactive). Regarding `NC(c1ccccc1)c1ccccc1`, the Thrombin was 0 (inactive).

Consider `CCc1ccc(NC2=NCCCS2)cc1`, for which the Thrombin is 0 (inactive). In the case of `O=c1[nH]c2c(s1)CCC2`, the Thrombin is 0 (inactive).

Take `COC(=O)c1c(C)nc(C2CC2)[nH]c1=O`: the Thrombin was 0 (inactive). Turning to `O=C(O)C1CCCN(C(=O)N2CCCC2)C1` (stereo not shown), the Thrombin is 0 (inactive). For `O=C1CCC(=O)N(c2ccccc2)N1` the value was 0 (inactive); for `CC(CN)N1CCc2sccc2C1` (stereo not shown), 0 (inactive); for `Oc1cnc(-c2ccccc2)nc1`, 0 (inactive). Next, `Brc1ccc(-c2ccon2)cc1`: 0 (inactive).

Turning to `Cn1c(N)nc2ccccc21`, the Thrombin is 0 (inactive).

With `N#Cc1ccc2ncsc2c1`, the Thrombin is 0 (inactive). Take `COc1ccc(C2=CCNCC2)cc1`: the Thrombin is 0 (inactive). Take `Cc1nccn1Cc1cccc(C#N)c1`: the Thrombin is 0 (inactive). For `N[C@H]1c2ccccc2C[C@H]1CO`, the Thrombin was 0 (inactive). Consider `Cc1cnc(C(F)(F)F)cn1`, for which the Thrombin is 0 (inactive).

As to `CC1(C)OC(=O)c2cc(Br)c(O)cc2O1`, the Thrombin is 0 (inactive). For `CC(=O)c1sc(-c2ccc(O)cc2)nc1C` the value was 1 (active). `O=C1CNCCN1c1ccccc1`: the Thrombin was 0 (inactive). For `c1ccc(-c2ccncc2)cc1` the value was 0 (inactive); for `CC(=O)c1ccc2c(c1)CCCN2`, 0 (inactive). Turning to `O=C1CSC(Nc2ccc(F)cc2)=N1`, the Thrombin was 0 (inactive). Next, `CCn1cnc2ccccc21`: 0 (inactive); `O=c1ccc2c([nH]1)CCCC2`: 0 (inactive); `O=C(c1ccccc1F)N1CCNCC1`: 0 (inactive). For `c1cnc2c(c1)NCCC2` the value was 0 (inactive); for `O=C(O)C1CCN(c2ncccn2)CC1`, 1 (active); for `O=C1NC(=O)/C(=C\c2cccs2)N1`, 0 (inactive).
